Structures are written as SMILES. About 83,000 compounds went through this panel and 20% of them were active in at least one assay; those are over-represented in the sample as a whole.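 Negative percent growth values reflect cell death: -40 means 40% of the cells present at the start died, and -100 means all died.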 Unmarked numbers belong to inactive results. The source made the active and inactive calls. Rule for the calls: active = growth percent below 10; inactive = the rest.

Among the test systems are OVCAR-8 ovarian; OVCAR-5 ovarian; SK-OV-3 ovarian; IGROV1 ovarian; OVCAR-3 ovarian; HS 578T breast; NCI/ADR-RES ovarian; T-47D breast; BT-549 breast; SW-620 colon; MCF7 breast; HCT-116 colon; HCC-2998 colon; KM12 colon; OVCAR-4 ovarian; MDA-MB-435 melanoma.
What all share (experiment): NCI-60 one-dose screen, 48 h (100 = growth as untreated, 0 = no growth, -100 = all killed)
Conditions in all cases: 10 µM unless noted

As to `CCN(CC)c1ccc(C(O)C2=CC(=O)c3ccccc3C2=O)cc1` (centres undefined), the growth in the assay with OVCAR-8 ovarian is -3.87% (active); in the assay with OVCAR-5 ovarian, -23.8% (active); with SK-OV-3 ovarian, 73.1%; with IGROV1 ovarian, -42.7% (active); with OVCAR-3 ovarian, -77.2% (active); in the assay with HS 578T breast, -10.6% (active). Further, the growth was 84.4% in the assay with NCI/ADR-RES ovarian; -60.6% (active) in the assay on T-47D breast; 23.6% in the assay on BT-549 breast; -42.7% (active) in the assay with SW-620 colon; 9.53% (active) in the assay with MCF7 breast; -9.43% (active) in the assay with HCT-116 colon. Moreover, the growth with HCC-2998 colon was -60.5% (active); in the assay with KM12 colon, 1.59% (active).

Turning to `Cc1nn(-c2ccc(Cl)cc2)c2nc3c(nc12)C(=O)c1ccccc1-3`, the growth in the assay with OVCAR-5 ovarian is 90.8%; with OVCAR-4 ovarian, 34.5%; with SK-OV-3 ovarian, 32.7%; in the assay with IGROV1 ovarian, 77.3%; in the assay with OVCAR-3 ovarian, 62.8%; in the assay with HS 578T breast, 63.7%. Moreover, the growth is 62.9% in the assay with NCI/ADR-RES ovarian; 73.7% with T-47D breast; 82% in the assay on BT-549 breast; 67.5% with MDA-MB-435 melanoma; 83.4% with SW-620 colon; 49.1% in the assay with MCF7 breast. Besides, the growth with HCT-116 colon was 39.9%; in the assay on HCC-2998 colon, 52.5%; with KM12 colon, 78.8%.

As to `CN(C(=O)c1ccccc1)N(C)C(=O)c1ccccc1`, the growth with OVCAR-8 ovarian is 103%; in the assay on OVCAR-5 ovarian it was 99.3%; in the assay with SK-OV-3 ovarian it was 105%; in the assay with IGROV1 ovarian, 95.2%; in the assay with OVCAR-3 ovarian, 127%; with HS 578T breast it was 109%. The growth is 108% with NCI/ADR-RES ovarian; 94.5% in the assay on T-47D breast; 97% in the assay with BT-549 breast; 106% in the assay with SW-620 colon; 95.2% in the assay with MCF7 breast; 100% in the assay on HCT-116 colon. In addition, the growth was 116% in the assay with HCC-2998 colon and 113% in the assay with KM12 colon.

As for `CCOC(=O)c1c(C)c(C(=O)OCC)n(C)c1C`, the growth was 120% with OVCAR-8 ovarian; 114% with OVCAR-5 ovarian; 101% with OVCAR-4 ovarian; 98% in the assay with SK-OV-3 ovarian; 92.6% with HS 578T breast; 118% with NCI/ADR-RES ovarian. For the same compound, the growth with T-47D breast is 90.7%; in the assay on BT-549 breast it was 91.5%; with MDA-MB-435 melanoma it was 101%; in the assay with SW-620 colon it was 94.5%; in the assay with MCF7 breast it was 127%; in the assay with HCT-116 colon, 97.9%. Also, the growth with HCC-2998 colon was 110%; in the assay on KM12 colon, 112%.

As to `COC(=O)[C@]1(CCSC)N[C@H](c2cn(-c3ccccc3)nc2C)[C@@H]2C(=O)N(c3ccccc3)C(=O)[C@@H]21`, the growth in the assay with OVCAR-5 ovarian is 104%; in the assay on OVCAR-4 ovarian, 106%; in the assay with SK-OV-3 ovarian it was 95.2%; in the assay on IGROV1 ovarian, 118%; in the assay with OVCAR-3 ovarian it was 98.7%; in the assay with HS 578T breast it was 93.7%. Moreover, the growth was 91% in the assay on NCI/ADR-RES ovarian; 108% with T-47D breast; 95.5% in the assay on BT-549 breast; 106% in the assay with MDA-MB-435 melanoma; 107% in the assay with SW-620 colon; 98.5% with MCF7 breast. Also, the growth was 98.3% in the assay with HCT-116 colon, 95.2% in the assay on HCC-2998 colon and 107% with KM12 colon.

Consider `O=C1Cc2cc(CCn3cncn3)c(Cl)cc2N1`, for which the growth in the assay with OVCAR-5 ovarian was 87.4%; with OVCAR-4 ovarian it was 86.8%; in the assay on SK-OV-3 ovarian, 79.3%; in the assay with IGROV1 ovarian, 84.7%; with OVCAR-3 ovarian it was 71.7%; in the assay with HS 578T breast, 28.6%. The growth with NCI/ADR-RES ovarian was 52.9%; in the assay with T-47D breast, 99.1%; with BT-549 breast, 68%; in the assay on MDA-MB-435 melanoma it was 34.4%; in the assay on SW-620 colon it was 54.2%; in the assay on MCF7 breast, 29%. Moreover, the growth was 79% with HCT-116 colon, 75.1% with HCC-2998 colon and 36% with KM12 colon.

Turning to `CCOC(Cc1c(N)[nH]c(=S)[nH]c1=O)OCC`, the growth with OVCAR-8 ovarian was 96.2%; in the assay with OVCAR-5 ovarian it was 93.9%; with SK-OV-3 ovarian, 107%; with IGROV1 ovarian, 104%; in the assay with OVCAR-3 ovarian, 120%; with HS 578T breast it was 120%. Moreover, the growth was 102% with NCI/ADR-RES ovarian; 99% in the assay on T-47D breast; 102% with BT-549 breast; 105% with SW-620 colon; 96.8% in the assay with MCF7 breast; 103% in the assay with HCT-116 colon. Further, the growth was 113% with HCC-2998 colon and 112% with KM12 colon.

As to `COC(=O)[C@]1(CCSC)N[C@H](c2cn(-c3ccccc3)nc2C)[C@@H]2C(=O)N(c3ccc(C)cc3)C(=O)[C@@H]21`, the growth is 94.6% in the assay on OVCAR-5 ovarian; 112% in the assay on OVCAR-4 ovarian; 98.5% with SK-OV-3 ovarian; 115% with IGROV1 ovarian; 114% with OVCAR-3 ovarian; 103% in the assay on HS 578T breast. Also, the growth with NCI/ADR-RES ovarian is 93.4%; in the assay with T-47D breast, 101%; in the assay on BT-549 breast it was 82.8%; in the assay with MDA-MB-435 melanoma, 105%; with SW-620 colon, 106%; with HCT-116 colon, 92.5%. Further, the growth in the assay with HCC-2998 colon was 96.4%; in the assay on KM12 colon it was 104%.

Take `COc1c(O)cc2oc3cc(O)c(CC=C(C)C)c(O)c3c(=O)c2c1C/C=C(\C)CCC=C(C)C`: the growth with OVCAR-8 ovarian was 24.4%; with OVCAR-5 ovarian it was 84.7%; in the assay with OVCAR-4 ovarian, 72.6%; in the assay with IGROV1 ovarian, 81.4%; in the assay with OVCAR-3 ovarian, 62%; with NCI/ADR-RES ovarian, -39% (active). The growth was 77.1% with T-47D breast; 99.3% in the assay with BT-549 breast; 78.4% with MDA-MB-435 melanoma; 41.5% in the assay on SW-620 colon; 21.9% in the assay with MCF7 breast; -29.6% (active) with HCT-116 colon. The growth was -0.115% (active) in the assay with HCC-2998 colon and 25% in the assay on KM12 colon.

Source of the values: PubChem BioAssay (NCI).
